The full data set covers some 7,900 targets. This sample favours those with a hit. About 0.6% of all pairs of compound and target were hits.
Tests used:
Experiment in all cases: log2 fold change, soluble protein after heating vs DMSO (PISA); higher = thermal stabilisation; K562 cells, 10 uM, 30 min; active = over 0.2 and 3.5 SD of the protein, either way, in both replicates (recomputed)
[1] = compound: CCn1c(C(=O)N(C2CC2)C2CC2)cc2c3c(ncn3C)c(Nc3cc(C)n(C)n3)nc21
Procedure, shortened: (§1)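 Thermal stability values are relative to control samples and come from duplicates. They are expressed as log2 fold changes. For measurement, K562 cells (2×10^6 cells/mL) received 10 μM compound for 30 min, and aliquots were heated for 3 min over 48°C-58°C, pooled, and extracted at 4°C in PBS with 0.5% NP-40. Soluble protein, the supernatant after 21,000xg for 90 min, was quantified by TMTpro 16plex LC-MS/MS with equalised channel sums.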

Tubastatin A = compound: CN1CCc2c(c3ccccc3n2Cc2ccc(C(=O)NO)cc2)C1 [Tubastatin A]
Procedure, shortened: as §1

[2] = compound: CNC(=O)C1=CC=CC=C1NC2=NC(=NC=C2Cl)NC3=C(C=C(C=C3)N4CCOCC4)OC
Procedure, shortened: as §1

alvocidib = compound: CN1CC[C@H](c2c(O)cc(O)c3c(=O)cc(-c4ccccc4Cl)oc23)[C@H](O)C1 [alvocidib]
Procedure, shortened: as §1

epoxomicin = compound: CC[C@H](C)[C@@H](C(=O)N[C@@H]([C@@H](C)O)C(=O)N[C@@H](CC(C)C)C(=O)[C@]1(CO1)C)NC(=O)[C@H]([C@@H](C)CC)N(C)C(=O)C [epoxomicin]
Procedure, shortened: as §1

[3] = compound: CN(C)CC(=O)Nc1ccc2[nH]c(=O)c3ccccc3c2c1
Procedure, shortened: as §1

rosiglitazone = compound: CN(CCOC1=CC=C(C=C1)C[C@H]2C(=O)NC(=O)S2)C3=CC=CC=N3 (racemic) [rosiglitazone]
Procedure, shortened: as §1

defactinib = compound: CNC(=O)c1ccc(Nc2ncc(C(F)(F)F)c(NCc3nccnc3N(C)S(C)(=O)=O)n2)cc1 [defactinib]
Procedure, shortened: as §1

[4] = compound: COC(=O)[C@H](CCSC)NC(=O)C1=C(C=C(C=C1)NC[C@H](CS)N)C2=CC=CC=C2
Procedure, shortened: as §1

[5] = compound: CC[C@@H]1C(=O)N(C)c2cnc(Nc3ccc(C(=O)NC4CCN(C)CC4)cc3OC)nc2N1C1CCCC1
Procedure, shortened: as §1

[6] = compound: CCn1cc(-c2ccnc3[nH]c(-c4cccc(CN(C)C)c4)cc23)c(-c2ccc(NC(=O)N(C)C)cc2)n1
Procedure, shortened: as §1

[7] = compound: CN1CCC(CNc2ccc3ncc(-c4cccc(OC(F)(F)F)c4)n3n2)CC1
Procedure, shortened: as §1

rucaparib = compound: CNCc1ccc(-c2[nH]c3cc(F)cc4c3c2CCNC4=O)cc1 [rucaparib]
Procedure, shortened: as §1

encorafenib = compound: COC(=O)N[C@@H](C)CNc1nccc(-c2cn(C(C)C)nc2-c2cc(Cl)cc(NS(C)(=O)=O)c2F)n1 [encorafenib]
Procedure, shortened: as §1

[8] = compound: CC[C@H](C)N1C=C(C2=C(C=C(C=C21)C3=CN=C(C=C3)N4CCNCC4)C(=O)NCC5=C(C=C(NC5=O)C)C)C
Procedure, shortened: as §1

[9] = compound: CN1C2=C(C3=C1C(=O)N(N=C3)CC4=CC(=CC=C4)N)SC(=C2)S(=O)C
Procedure, shortened: as §1

saracatinib = compound: CN1CCN(CCOc2cc(OC3CCOCC3)c3c(Nc4c(Cl)ccc5c4OCO5)ncnc3c2)CC1 [saracatinib]
Procedure, shortened: as §1

sotrastaurin = compound: CN1CCN(c2nc(C3=C(c4c[nH]c5ccccc45)C(=O)NC3=O)c3ccccc3n2)CC1 [sotrastaurin]
Procedure, shortened: as §1

[10] = compound: CNc1nc(-c2ccc3c(N)n[nH]c3c2)cc(N2C[C@@H](C(=O)NC3CCCCC3)CC[C@H]2C)n1
Procedure, shortened: as §1

volasertib = compound: CC[C@@H]1C(=O)N(C)c2cnc(Nc3ccc(C(=O)N[C@H]4CC[C@H](N5CCN(CC6CC6)CC5)CC4)cc3OC)nc2N1C(C)C [volasertib]
Procedure, shortened: as §1

Measured: log2 fold change

EEF1D isoform 3 (UniProt P29692)
inactive: [1] -0.067 | Tubastatin A 0.147 | [2] -0.03

DBNL (UniProt Q9UJU6)
inactive: alvocidib -0.142

DOP1A (UniProt Q5JWR5)
Sequence of UniProt Q5JWR5 (Q5JWR5 whole entry, looked up): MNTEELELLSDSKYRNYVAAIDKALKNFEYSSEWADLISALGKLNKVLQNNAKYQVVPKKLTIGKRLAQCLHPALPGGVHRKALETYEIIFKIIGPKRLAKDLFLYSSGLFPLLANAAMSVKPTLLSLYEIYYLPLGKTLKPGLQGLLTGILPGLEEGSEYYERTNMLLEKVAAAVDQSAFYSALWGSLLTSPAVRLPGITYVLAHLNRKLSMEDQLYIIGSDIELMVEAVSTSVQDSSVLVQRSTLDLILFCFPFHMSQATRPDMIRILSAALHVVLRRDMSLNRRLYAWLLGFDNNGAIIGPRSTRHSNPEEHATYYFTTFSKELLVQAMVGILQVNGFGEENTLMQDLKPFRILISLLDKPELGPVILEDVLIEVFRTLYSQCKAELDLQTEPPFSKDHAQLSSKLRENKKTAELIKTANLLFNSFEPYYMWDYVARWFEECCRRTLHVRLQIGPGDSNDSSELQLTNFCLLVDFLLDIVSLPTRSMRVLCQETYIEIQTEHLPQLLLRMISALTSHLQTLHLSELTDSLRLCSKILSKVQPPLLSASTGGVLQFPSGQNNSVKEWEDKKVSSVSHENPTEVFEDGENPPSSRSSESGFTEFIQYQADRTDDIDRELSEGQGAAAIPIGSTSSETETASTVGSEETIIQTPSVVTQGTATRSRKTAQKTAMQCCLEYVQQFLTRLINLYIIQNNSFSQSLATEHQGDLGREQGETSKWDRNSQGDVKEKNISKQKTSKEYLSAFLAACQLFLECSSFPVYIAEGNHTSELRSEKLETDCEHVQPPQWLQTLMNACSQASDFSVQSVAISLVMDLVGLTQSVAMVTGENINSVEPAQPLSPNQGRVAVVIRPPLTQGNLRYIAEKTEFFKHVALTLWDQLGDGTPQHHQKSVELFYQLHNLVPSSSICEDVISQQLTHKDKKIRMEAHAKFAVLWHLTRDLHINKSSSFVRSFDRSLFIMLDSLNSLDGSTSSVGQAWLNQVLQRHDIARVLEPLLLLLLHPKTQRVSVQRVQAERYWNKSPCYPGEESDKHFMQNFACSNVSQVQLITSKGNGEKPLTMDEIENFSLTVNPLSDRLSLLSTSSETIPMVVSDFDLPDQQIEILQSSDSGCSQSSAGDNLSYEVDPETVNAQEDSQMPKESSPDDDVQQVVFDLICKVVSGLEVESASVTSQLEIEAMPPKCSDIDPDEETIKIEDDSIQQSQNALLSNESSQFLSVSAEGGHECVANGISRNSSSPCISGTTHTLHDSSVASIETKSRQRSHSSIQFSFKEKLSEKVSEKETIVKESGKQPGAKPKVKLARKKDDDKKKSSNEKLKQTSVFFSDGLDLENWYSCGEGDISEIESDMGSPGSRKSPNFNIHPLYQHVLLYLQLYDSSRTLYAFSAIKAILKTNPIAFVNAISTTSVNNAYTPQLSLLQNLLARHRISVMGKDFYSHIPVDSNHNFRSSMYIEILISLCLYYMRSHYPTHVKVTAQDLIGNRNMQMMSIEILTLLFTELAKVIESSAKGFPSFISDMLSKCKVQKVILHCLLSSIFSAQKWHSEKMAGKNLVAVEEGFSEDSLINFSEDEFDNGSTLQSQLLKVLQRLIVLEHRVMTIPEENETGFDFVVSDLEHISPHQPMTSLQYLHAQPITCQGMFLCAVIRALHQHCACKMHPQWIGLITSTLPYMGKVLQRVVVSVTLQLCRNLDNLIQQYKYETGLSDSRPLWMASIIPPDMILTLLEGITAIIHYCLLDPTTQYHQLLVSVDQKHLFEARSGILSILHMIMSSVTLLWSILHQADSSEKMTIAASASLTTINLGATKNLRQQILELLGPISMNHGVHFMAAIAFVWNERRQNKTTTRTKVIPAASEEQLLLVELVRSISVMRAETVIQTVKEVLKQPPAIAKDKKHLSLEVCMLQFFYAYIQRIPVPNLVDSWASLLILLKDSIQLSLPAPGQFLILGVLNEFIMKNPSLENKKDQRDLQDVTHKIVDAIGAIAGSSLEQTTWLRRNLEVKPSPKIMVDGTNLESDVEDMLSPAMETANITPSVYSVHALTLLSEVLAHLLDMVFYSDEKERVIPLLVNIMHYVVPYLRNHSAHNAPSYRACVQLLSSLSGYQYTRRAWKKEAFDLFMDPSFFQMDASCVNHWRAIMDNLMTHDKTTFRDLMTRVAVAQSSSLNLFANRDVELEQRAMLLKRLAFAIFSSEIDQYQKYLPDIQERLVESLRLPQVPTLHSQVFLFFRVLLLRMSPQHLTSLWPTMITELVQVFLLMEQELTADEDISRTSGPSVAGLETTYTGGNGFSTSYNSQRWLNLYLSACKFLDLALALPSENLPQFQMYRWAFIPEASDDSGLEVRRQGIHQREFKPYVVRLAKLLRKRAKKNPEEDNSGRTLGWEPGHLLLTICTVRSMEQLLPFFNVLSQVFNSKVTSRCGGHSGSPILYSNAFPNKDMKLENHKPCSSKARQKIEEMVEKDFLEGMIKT
inactive: epoxomicin 0.069 | [1] -0.067 | [3] 0.121 | rosiglitazone -0.026 | [2] -0.052 | defactinib 0.164 | [4] -0.083

EHBP1 (UniProt Q8NDI1)
inactive: [5] -0.155 | [6] 0.011 | [7] 0.015 | alvocidib -0.085 | Tubastatin A 0.045 | rucaparib 0.135 | encorafenib -0.058

DCAF4 (UniProt Q8WV16)
Sequence of UniProt Q8WV16 (Q8WV16 whole entry, looked up): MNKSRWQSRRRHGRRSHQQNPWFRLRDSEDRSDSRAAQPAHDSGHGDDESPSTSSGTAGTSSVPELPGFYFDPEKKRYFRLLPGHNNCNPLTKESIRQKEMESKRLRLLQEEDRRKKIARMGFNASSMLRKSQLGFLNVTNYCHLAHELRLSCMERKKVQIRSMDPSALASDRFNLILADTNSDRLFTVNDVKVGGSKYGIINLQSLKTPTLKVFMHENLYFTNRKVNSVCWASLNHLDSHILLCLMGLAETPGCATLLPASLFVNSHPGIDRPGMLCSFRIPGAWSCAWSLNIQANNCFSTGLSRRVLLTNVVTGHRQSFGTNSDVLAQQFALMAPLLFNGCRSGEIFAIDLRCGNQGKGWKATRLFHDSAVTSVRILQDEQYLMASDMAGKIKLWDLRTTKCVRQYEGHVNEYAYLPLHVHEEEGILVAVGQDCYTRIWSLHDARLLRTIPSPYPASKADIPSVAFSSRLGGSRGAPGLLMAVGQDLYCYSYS
inactive: [5] 0.03 | [8] -0.075 | epoxomicin 0.041 | [6] 0.147 | [9] 0.128 | [7] -0.086 | saracatinib -0.097 | sotrastaurin 0.027 | rucaparib -0.346 | [10] 0.193 | encorafenib 0.103

CTSS (UniProt P25774)
active: saracatinib 0.478
inactive: [5] -0.027 | [6] 0.126 | [3] -0.021 | [9] 0.051 | [7] -0.034 | sotrastaurin 0.051 | alvocidib -0.039 | Tubastatin A -0.084 | defactinib 0.074 | rucaparib 0.258 | [10] 0.134 | encorafenib -0.074 | [4] -0.012

EDRF1 (UniProt Q3B7T1)
inactive: [5] 0.046 | epoxomicin 0.009 | [1] -0.089 | [6] -0.046 | rosiglitazone 0.004 | [9] 0.006 | [7] -0.014 | saracatinib 0.104 | sotrastaurin 0.012 | alvocidib -0.006 | [2] -0.111 | rucaparib 0.098 | [10] 0.07 | encorafenib 0.058

EID1 (UniProt Q9Y6B2)
active: epoxomicin 0.83
inactive: volasertib 0.053 | [8] 0.172 | [1] 0.05 | [6] -0.104 | [7] -0.317 | sotrastaurin -0.049 | Tubastatin A 0.599 | [2] -0.111

FAM117B (UniProt Q6P1L5)
Sequence of UniProt Q6P1L5 (Q6P1L5 whole entry, looked up): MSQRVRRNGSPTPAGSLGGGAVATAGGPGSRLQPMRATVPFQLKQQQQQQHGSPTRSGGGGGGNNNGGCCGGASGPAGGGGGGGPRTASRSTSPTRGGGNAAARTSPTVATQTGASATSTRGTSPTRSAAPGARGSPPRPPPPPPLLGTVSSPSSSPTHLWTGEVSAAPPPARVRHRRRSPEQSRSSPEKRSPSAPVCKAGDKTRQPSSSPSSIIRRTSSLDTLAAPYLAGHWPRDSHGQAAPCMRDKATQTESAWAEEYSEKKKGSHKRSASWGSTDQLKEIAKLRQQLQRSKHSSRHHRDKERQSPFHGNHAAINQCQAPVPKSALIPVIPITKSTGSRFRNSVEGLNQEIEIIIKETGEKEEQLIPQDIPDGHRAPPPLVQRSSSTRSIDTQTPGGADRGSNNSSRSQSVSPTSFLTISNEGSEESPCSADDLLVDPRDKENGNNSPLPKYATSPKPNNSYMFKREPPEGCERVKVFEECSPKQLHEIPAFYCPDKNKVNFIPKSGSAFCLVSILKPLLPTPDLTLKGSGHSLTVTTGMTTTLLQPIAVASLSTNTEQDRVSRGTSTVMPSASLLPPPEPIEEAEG
inactive: [5] -0.054 | epoxomicin 0.021 | [1] -0.211 | [6] 0.012 | [3] 0.11 | [9] -0.072 | [7] 0.017 | saracatinib -0.004 | alvocidib -0.117 | Tubastatin A 0.084 | [2] -0.035 | defactinib -0.494 | rucaparib -0.013 | [10] -0.223 | encorafenib -0.092 | [4] -0.341

EZH2 isoform 2 (UniProt Q15910)
inactive: volasertib -0.259 | epoxomicin 0.131 | [1] -0.173 | [3] 0.022 | rosiglitazone 0.243 | [9] 0.155 | saracatinib -0.043 | sotrastaurin 0.001 | alvocidib -0.18 | Tubastatin A 0.119 | [2] 0.011 | defactinib -0.207 | [10] 0.217 | [4] -0.302

F2RL3 (UniProt Q96RI0)
Sequence of UniProt Q96RI0 (Q96RI0 whole entry, looked up): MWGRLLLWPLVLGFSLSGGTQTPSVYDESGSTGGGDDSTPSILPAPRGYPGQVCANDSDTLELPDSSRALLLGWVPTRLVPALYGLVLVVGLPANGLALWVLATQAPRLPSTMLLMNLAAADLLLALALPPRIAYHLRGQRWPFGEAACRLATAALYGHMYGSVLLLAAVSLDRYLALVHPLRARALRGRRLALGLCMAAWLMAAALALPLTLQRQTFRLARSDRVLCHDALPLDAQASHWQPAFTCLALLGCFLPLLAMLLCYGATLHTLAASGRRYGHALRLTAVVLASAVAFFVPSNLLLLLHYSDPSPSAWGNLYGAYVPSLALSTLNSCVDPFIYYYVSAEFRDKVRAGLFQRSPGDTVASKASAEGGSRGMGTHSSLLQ
inactive: volasertib 0.076 | [1] 0.074 | [3] 0.012 | [9] -0.002 | saracatinib 0.04 | alvocidib 0.004 | Tubastatin A 0.082 | [2] -0.051 | defactinib 0.009 | [10] 0.005 | [4] 0.008

FAM160A2 isoform 2 (UniProt Q8N612)
inactive: [5] -0.074 | [8] -0.048 | epoxomicin -0.177 | [6] 0.06 | [3] 0.052 | rosiglitazone -0.046 | [9] 0.287 | [7] -0.258 | saracatinib -0.066 | alvocidib -0.016 | Tubastatin A -0.17 | defactinib -0.002 | rucaparib -0.085 | [10] -0.064 | encorafenib -0.168 | [4] 0.128

ERF (UniProt P50548)
inactive: epoxomicin 0.068 | [1] 0.033 | [6] -0.052 | [7] 0.319 | sotrastaurin -0.058 | Tubastatin A 0.377 | [2] 0.069

DDB1 isoform 2 (UniProt Q16531)
inactive: [5] 0.141 | epoxomicin -0.287 | [6] 0.235 | rosiglitazone 0.301 | [7] -0.041 | sotrastaurin 0.053 | rucaparib -0.067 | encorafenib -0.041

DCP2 (UniProt Q8IU60)
inactive: volasertib -0.153 | epoxomicin -0.04 | [3] -0.069 | [9] 0.319 | saracatinib -0.053 | sotrastaurin -0.267 | alvocidib -0.047 | Tubastatin A 0.013 | defactinib 0.098 | [10] -0.153 | [4] 0.081

DHRS13 (UniProt Q6UX07)
inactive: [5] 0.157 | [8] 0.139 | [1] -0.135 | [6] -0.077 | [3] 0.225 | [9] 0.143 | [7] 0.098 | saracatinib -0.03 | sotrastaurin -0.17 | alvocidib -0.139 | Tubastatin A 0.105 | [2] 0.024 | defactinib -0.032 | rucaparib 0.188 | [10] 0.174 | encorafenib 0.021 | [4] -0.114

DHPS (UniProt M0R1T2)
inactive: rosiglitazone -0.057 | sotrastaurin -0.06

ELOVL7 (UniProt A1L3X0)
Sequence of UniProt A1L3X0 (A1L3X0 whole entry, looked up): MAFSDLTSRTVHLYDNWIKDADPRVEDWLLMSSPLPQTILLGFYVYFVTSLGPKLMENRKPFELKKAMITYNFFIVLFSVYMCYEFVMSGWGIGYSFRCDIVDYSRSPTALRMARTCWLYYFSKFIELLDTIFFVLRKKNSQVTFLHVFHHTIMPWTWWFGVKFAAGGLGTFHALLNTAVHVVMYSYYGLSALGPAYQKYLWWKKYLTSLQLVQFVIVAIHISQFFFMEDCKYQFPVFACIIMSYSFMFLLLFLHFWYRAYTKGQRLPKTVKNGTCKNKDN
inactive: epoxomicin 0.007 | [1] -0.016 | [9] 0.047 | saracatinib -0.018 | alvocidib -0.101 | Tubastatin A -0.002 | [2] -0.112 | [10] -0.093

DENND1A isoform 6 (UniProt Q8TEH3)
active: volasertib -0.856
inactive: [3] 0.112 | rosiglitazone -0.041 | Tubastatin A -0.018 | defactinib -0.081 | [4] -0.024

DDX27 (UniProt Q96GQ7)
Sequence of UniProt Q96GQ7 (Q96GQ7 whole entry, looked up): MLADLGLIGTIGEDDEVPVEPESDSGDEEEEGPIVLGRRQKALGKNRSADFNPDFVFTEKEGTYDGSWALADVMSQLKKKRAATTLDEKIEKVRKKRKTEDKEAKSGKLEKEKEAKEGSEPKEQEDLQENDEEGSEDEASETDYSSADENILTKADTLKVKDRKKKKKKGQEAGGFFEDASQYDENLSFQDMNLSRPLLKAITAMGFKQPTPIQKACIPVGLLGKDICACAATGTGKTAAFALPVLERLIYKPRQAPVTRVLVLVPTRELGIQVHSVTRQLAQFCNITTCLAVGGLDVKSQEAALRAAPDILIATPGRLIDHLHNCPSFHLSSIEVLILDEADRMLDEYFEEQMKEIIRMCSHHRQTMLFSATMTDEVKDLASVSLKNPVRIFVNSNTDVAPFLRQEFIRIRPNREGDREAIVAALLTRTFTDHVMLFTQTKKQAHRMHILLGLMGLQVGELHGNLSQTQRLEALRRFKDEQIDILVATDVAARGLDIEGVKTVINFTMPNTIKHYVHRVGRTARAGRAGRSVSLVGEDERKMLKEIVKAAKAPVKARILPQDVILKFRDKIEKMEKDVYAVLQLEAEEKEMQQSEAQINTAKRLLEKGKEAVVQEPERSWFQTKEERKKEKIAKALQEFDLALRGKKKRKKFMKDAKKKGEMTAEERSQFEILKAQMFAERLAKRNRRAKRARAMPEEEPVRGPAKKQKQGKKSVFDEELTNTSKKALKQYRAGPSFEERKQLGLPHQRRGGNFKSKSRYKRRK
inactive: [5] -0.033 | [8] 0.1 | epoxomicin -0.184 | [1] -0.084 | [6] 0.116 | [3] -0.009 | [9] 0.162 | [7] 0.241 | saracatinib -0.104 | sotrastaurin -0.088 | alvocidib 0.209 | Tubastatin A 0.09 | [2] -0.035 | defactinib 0.651 | rucaparib 0.255 | [10] -0.017 | encorafenib 0.124 | [4] 0.057

DNAL1 (UniProt Q4LDG9)
inactive: epoxomicin 0.082 | [3] 0.103 | rosiglitazone -0.683 | [9] -0.256 | saracatinib -0.081 | alvocidib -0.121 | defactinib -0.14 | [10] 0.062 | [4] -0.13

DNAJB1 (UniProt M0R128)
inactive: [3] -0.038 | rosiglitazone 0.223 | alvocidib 0.082 | Tubastatin A -0.058 | defactinib -0.073 | [4] 0.18

DNM2 isoform 4 (UniProt P50570)
inactive: [5] 0.026 | [8] -0.125 | epoxomicin 0.241 | [1] 0.017 | [6] -0.01 | rosiglitazone 0.038 | [9] 0.027 | [7] -0.252 | saracatinib -0.126 | sotrastaurin -0.024 | alvocidib -0.072 | [2] -0.088 | rucaparib -0.268 | [10] -0.235 | encorafenib 0.107

From the supplement of paper PMC10849652
